According to PubChem BioAssay (NCATS):
A number with no mark means an inactive call. Activity calls are given as the source filed them. How the calls were made is not given here.

molecular target: Nuclear receptor subfamily 1 group I member 2 (Rattus norvegicus) (UniProt Q9R1A7); assay: qHTS assay for small molecule activators of the rat pregnane X receptor (rPXR) signaling pathway (AID 651751); conditions: rPXR reporter cells, luciferase (One-Glo), 24 h
Further: 0% is about no effect.

Sequence of Nuclear receptor subfamily 1 group I member 2 (Rattus norvegicus) (Q9R1A7 whole entry, looked up): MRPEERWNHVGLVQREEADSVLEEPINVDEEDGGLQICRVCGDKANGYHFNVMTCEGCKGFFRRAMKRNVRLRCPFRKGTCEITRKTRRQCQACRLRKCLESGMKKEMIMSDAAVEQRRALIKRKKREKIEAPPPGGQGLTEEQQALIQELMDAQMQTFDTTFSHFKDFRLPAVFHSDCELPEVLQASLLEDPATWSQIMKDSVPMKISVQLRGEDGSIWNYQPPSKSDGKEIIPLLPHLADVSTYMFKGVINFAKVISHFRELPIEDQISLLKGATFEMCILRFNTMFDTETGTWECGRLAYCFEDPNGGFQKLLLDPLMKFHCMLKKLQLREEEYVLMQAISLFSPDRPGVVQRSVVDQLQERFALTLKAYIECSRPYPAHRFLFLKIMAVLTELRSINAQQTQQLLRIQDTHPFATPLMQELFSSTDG

| Structure (SMILES) | max response |
| --- | --- |
| COc1cc(OC)nc(Sc2cccc(Cl)c2C(=O)O)n1 | 3.18% |
| CCOP(=O)(OCC)Oc1nc(Cl)c(Cl)cc1Cl | 2.55% |
| c1ccc2c(c1)oc1ccccc12 | -0.589% |
| CC(C)(C)OOC(C)(C)CCC(C)(C)OOC(C)(C)C | -1.16% |
| CNC(=O)O/N=C(\C)SC | -0.197% |
| CCc1cnc(C2=NC(C)(C(C)C)C(=O)N2)c(C(=O)O)c1 (centres undefined) | -2.79% |

tested on: not listed separately; assay: qHTS assay for small molecule activators of the human pregnane X receptor (PXR) signaling pathway (AID 720659); conditions: DPX-2 HepG2 CYP3A4-luciferase, 24 h; series mostly up to 92.3 µM

| Structure (SMILES) | outcome |
| --- | --- |
| CC/C(=N\OC/C=C/Cl)C1=C(O)CC(C2CCOCC2)CC1=O (centres undefined) | inactive |
| COc1cc(OC)nc(Sc2cccc(Cl)c2C(=O)O)n1 | inactive |
| CCOP(=O)(OCC)Oc1nc(Cl)c(Cl)cc1Cl | inactive |
| c1ccc2c(c1)oc1ccccc12 | inactive |
| C1CC[CH]([Sn]([CH]2CCCCC2)[CH]2CCCCC2)CC1 | inactive |
| CC(C)(C)OOC(C)(C)CCC(C)(C)OOC(C)(C)C | inactive |
| CCc1cnc(C2=NC(C)(C(C)C)C(=O)N2)c(C(=O)O)c1 (centres undefined) | inactive |
| O=C1C(Cl)=C(Cl)C(=O)c2ccccc21 | inactive |
